# The panel holds about 79,000 compounds, 15% with a hit somewhere; the sample as a whole holds those more often. Values without a mark were called inactive. The source made the active and inactive calls. No stated cut-off is given here; in the data, active means growth inhibition above about 70%; inactive means the rest.
# Columns and labels:
# [1] = NCI Yeast Anticancer Drug Screen. Data for the rad50 strain (AID 155);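 further: 0% = growth of vehicle-only cultures of the same strain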; details: S. cerevisiae rad50 strain growth inhibition, hits give high values
# Method in brief: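 A DNA repair-deficient yeast mutant serves as the test organism; compound-induced growth inhibition is calculated against vehicle-treated cells.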
# [2] = NCI Yeast Anticancer Drug Screen. Data for the mec2-1 strain (AID 157); details: S. cerevisiae mec2-1 strain, hits give high values
# Method in brief: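 Test agents were screened against the mec2-1 yeast strain, with defined DNA repair or cell cycle alteration. Growth was scored as inhibition against vehicle-only controls.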
# [3] = NCI Yeast Anticancer Drug Screen. Data for the sgs1 mgt1 strain (AID 161);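 further: 0% = growth of cultures given vehicle only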; details: S. cerevisiae sgs1 mgt1 strain, hits give high values
# Method in brief: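 Inhibition of yeast growth, normalised to vehicle-treated controls, is reported for a strain bearing genetic alterations in DNA damage repair.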
# [4] = NCI Yeast Anticancer Drug Screen. Data for the cln2 rad14 strain (AID 165);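 further: 0% = growth equal to vehicle treated cultures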; details: S. cerevisiae cln2 rad14 strain, hits give high values
# Method in brief: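 Growth of compound-exposed yeast (cln2 rad14 genotype) measured and expressed as inhibition relative to vehicle.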
# [5] = NCI Yeast Anticancer Drug Screen. Data for the bub3 strain (AID 167); details: S. cerevisiae bub3 mutant strain, hits give high values
# Method in brief: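 Inhibition values come from growth of compound-treated mutant yeast normalised to vehicle-treated controls.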
# [6] = NCI Yeast Anticancer Drug Screen. Data for the mlh1 rad18 strain (AID 175); details: S. cerevisiae mlh1 rad18 strain growth inhibition, hits give high values
# Method in brief: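 In this whole-cell yeast screen, a strain with altered DNA damage repair is challenged with compound, and its growth is measured against matched vehicle-treated controls.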
# [7] = at 5.0 µM (retest, dose inferred, filed as 0.5)
# [8] = at 50.0 µM (retest, dose inferred, filed as 5.0)
Compound,"growth inhibition [1, 7]","growth inhibition [1, 8]",growth inhibition ([1]; at 50.0 µM),"growth inhibition [2, 7]","growth inhibition [2, 8]",growth inhibition ([2]; at 50.0 µM),"growth inhibition [3, 7]","growth inhibition [3, 8]",growth inhibition ([3]; at 50.0 µM),"growth inhibition [4, 7]","growth inhibition [4, 8]",growth inhibition ([4]; at 50.0 µM),"growth inhibition [5, 7]","growth inhibition [5, 8]",growth inhibition ([5]; at 50.0 µM),"growth inhibition [6, 7]","growth inhibition [6, 8]",growth inhibition ([6]; at 50.0 µM)
S=C(Nc1ccccn1)c1ccccn1,-3%,9%,23.9%,6%,21%,50.3%,2%,43%,69%,-11%,-7%,18.6%,3%,33%,55.8%,3%,46%,51.4%
CC1=C(C)C1[N+](=O)[O-],45%,94% (active),78% (active),35%,97% (active),79.8% (active),44%,98% (active),69%,25%,68%,24.4%,49%,97% (active),65.7%,64%,95% (active),62.9%
COc1cc(/C=C/C(=O)c2ccc3ccccc3c2)cc(OC)c1OC,38%,40%,7.75%,49%,44%,11.3%,1%,45%,34.4%,22%,14%,-5.35%,22%,27%,41.9%,37%,44%,22.6%
COc1cc(CNc2nc3ccccc3nc2-c2cccs2)cc(OC)c1OC,5%,12%,10%,-13%,-22%,0.65%,-1%,20%,19.6%,-12%,9%,60%,-12%,-8%,30%,-17%,17%,55.3%
C=CC[C@]1(C(C)Cc2ccc(OC)c(OC)c2)C[C@@H](OC)C=CC1=O (stereo not given in full),-7%,89% (active),88% (active),8%,89% (active),93% (active),0%,85% (active),88.8% (active),13%,86% (active),88.5% (active),7%,92% (active),89.5% (active),-1%,92% (active),96% (active)
N=c1ccc2c(c1)[nH]c1c3ccccc3[nH]c3cccc2c31,81% (active),98% (active),81.8% (active),27%,98% (active),84% (active),23%,98% (active),89.1% (active),21%,98% (active),90% (active),18%,98% (active),88.3% (active),33%,97% (active),87% (active)
NNC(=O)N/N=C(\CC1(O)C(=O)Nc2c(Cl)ccc(Cl)c21)c1ccc(F)cc1 (stereo not given),79% (active),91% (active),56.4%,50%,80% (active),39.5%,72% (active),85% (active),37.4%,64%,74% (active),2.75%,70% (active),80% (active),21.9%,57%,73% (active),50.3%
Nc1ccccc1O,26%,58%,55.8%,17%,37%,35%,17%,40%,51.1%,15%,30%,8.3%,54%,77% (active),71% (active),45%,77% (active),73.2% (active)
SCCc1ccccn1,-3%,20%,0.4%,-2%,20%,42%,1%,13%,3.65%,-6%,10%,15.1%,-1%,14%,32.1%,-1%,19%,73.1% (active)
Nc1nc(=Nc2ccccc2)ss1,-12%,99% (active),84.8% (active),6%,100% (active),71.1% (active),0%,99% (active),86.5% (active),-7%,99% (active),45.4%,-11%,100% (active),57.5%,12%,99% (active),78.7% (active)
CCCOC1(C)CC(c2cc(OC)c(OC)c(OC)c2)c2cc3c(cc2O1)OCO3 (stereo not given),5%,96% (active),5.1%,5%,100% (active),7.75%,5%,99% (active),-2.6%,4%,99% (active),34.7%,5%,99% (active),3.15%,2%,99% (active),18.9%
Clc1cc[c]([Sn]([O][Sn]([c]2ccc(Cl)cc2)([c]2ccc(Cl)cc2)[c]2ccc(Cl)cc2)([c]2ccc(Cl)cc2)[c]2ccc(Cl)cc2)cc1,98% (active),95% (active),97.5% (active),99% (active),98% (active),99.3% (active),99% (active),98% (active),96.6% (active),99% (active),96% (active),79.5% (active),98% (active),97% (active),88.8% (active),99% (active),97% (active),98.3% (active)
CC(c1ccccc1)C(C(=O)O)(c1ccccc1)c1ccccc1 (stereo not given),80% (active),4%,99.4% (active),76% (active),7%,99.3% (active),61%,26%,99.7% (active),81% (active),12%,99.3% (active),76% (active),-3%,99.5% (active),84% (active),8%,99.3% (active)
CC1=NOC(=O)/C1=C/c1ccc(Cl)c(Cl)c1,-2%,70% (active),31.9%,10%,20%,36.7%,-11%,31%,52.5%,8%,61%,2.1%,-3%,71% (active),33.9%,-10%,45%,43.1%
COc1ccc(C2(O)c3ccccc3C(=O)C2c2ccccn2)cc1 (stereo not given),99% (active),10%,99% (active),98% (active),-5%,99% (active),98% (active),-1%,99.3% (active),97% (active),-1%,98.8% (active),99% (active),7%,99.3% (active),99% (active),4%,98.9% (active)
CCOC(=O)Nc1c(F)cc(F)cc1F,0%,0%,8.65%,-32%,1%,5.6%,1%,-1%,-7.55%,-2%,-4%,45.2%,-5%,-2%,4.25%,2%,0%,-0.05%
COc1ccc(NS(=O)(=O)c2ccc(F)cc2)cc1,-21%,-3%,95.9% (active),1%,-12%,99.3% (active),-26%,-22%,98.5% (active),6%,-22%,97.5% (active),6%,-21%,97.2% (active),-15%,-18%,98.5% (active)
CCCCC#C[I+]c1ccccc1,66%,66%,90.5% (active),46%,46%,93% (active),54%,54%,93.2% (active),58%,58%,91.2% (active),32%,32%,87.5% (active),65%,65%,89.3% (active)
O=C(O)c1ccccc1C1c2ccccc2Oc2ccccc21,36%,5%,95.4% (active),-2%,16%,94% (active),-3%,3%,95.4% (active),5%,6%,97.3% (active),7%,17%,91.2% (active),0%,7%,95.8% (active)
Cc1ccc(S(=O)(=O)S/C(=N\c2ccccn2)Nc2ccccn2)cc1,75% (active),21%,38.9%,72% (active),32%,39.9%,90% (active),5%,58.6%,14%,16%,3%,95% (active),11%,14%,85% (active),29%,52.1%

# — PubChem BioAssay (NCI)
